Where “and” joins values, the source holds several entries; their conditions need not be identical. Equal entries are not always repeated. For some of these results: Entries with a potency or affinity are not part of this list. Calls of active or inactive are those of the source. Unless noted, no rule for the calls is given here.
How the values were obtained:
[1] = P. berghei load reduction in hepatocytes – cell-based, HepG2, luciferase luminescence, HepG2 viability, primary screen (AID 624349; in the data active = parasite load remaining mostly below about 12%, no sharp cut-off; inactive = mostly above about 10%;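 also: 100% = mean of DMSO negative control wells on the same plate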); settings: P. berghei liver stage in HepG2, luciferase luminescence, concentration not given here; parasite load remaining: stronger effect = lower value; viability: measured here: HepG2 viability without parasites
[2] = biological target: 6-phosphogluconate dehydrogenase, decarboxylating (Homo sapiens) (UniProt P52209); assay: inhibition of human phosphogluconate dehydrogenase – biochemical, recombinant enzyme, NADPH absorbance, primary screen (AID 1159550;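 active = at least 20% inhibition of 6-phosphogluconate dehydrogenase activity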); settings: recombinant 6PGD, NADPH absorbance 341 nm; at 10 µM; stronger effect = higher value
Sequence of 6-phosphogluconate dehydrogenase, decarboxylating (Homo sapiens) (P52209 whole entry, looked up): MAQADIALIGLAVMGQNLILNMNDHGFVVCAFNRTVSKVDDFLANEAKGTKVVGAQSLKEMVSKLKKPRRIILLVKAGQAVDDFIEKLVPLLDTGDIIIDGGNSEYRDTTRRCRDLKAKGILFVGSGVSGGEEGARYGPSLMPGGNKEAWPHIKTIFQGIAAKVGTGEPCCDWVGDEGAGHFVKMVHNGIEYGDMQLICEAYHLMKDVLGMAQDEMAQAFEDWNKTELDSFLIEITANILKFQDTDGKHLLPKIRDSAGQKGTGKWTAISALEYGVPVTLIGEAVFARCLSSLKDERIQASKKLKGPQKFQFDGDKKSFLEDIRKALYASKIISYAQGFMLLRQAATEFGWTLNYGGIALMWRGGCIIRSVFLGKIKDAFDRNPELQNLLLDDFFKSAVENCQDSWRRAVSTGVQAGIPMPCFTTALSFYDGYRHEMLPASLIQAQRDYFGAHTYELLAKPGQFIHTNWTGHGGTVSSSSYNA

[3] = EMT-state selective cytotoxicity in co-culture – imaging, PC-3E GFP, TEM4-18 mCherry, primary screen (AID 1345086;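 active = compounds killing one labelled cell type while sparing the other, by normalised counts and ratio limits, not self-fluorescent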;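 as to all read-outs here: cells exposed to compound for 72 h before imaging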;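 as to red/green cell ratio (normalised): normalised mesenchymal count divided by normalised epithelial count so high means epithelial killing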); settings: PC-3E GFP / TEM4-18 mCherry co-culture, imaging cell counts, at 1 µM; for red/green cell ratio (normalised): actives lie on both sides, counts scaled to control wells, 1 = unselective
[4] = viability loss with induced miR-34 in A549 – imaging, A549 dox-inducible miR-34, nuclei and caspase counts, primary screen (AID 1347080;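 active = compounds whose cell count with miR-34 switched on is under 0.7 times the count with it off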); settings: A549 miR-34 inducible, Hoechst nuclei count, 48 h
[5] = MELAS cybrid and Rieske KO viability enhancers – cell-based, MELAS cybrids, Rieske KO mouse fibroblasts, CellTiter-Glo, primary screen (AID 1508586;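 active = mean z-score across replicates of 1.96 or higher in either the MELAS or the Rieske mutant cell line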;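 also: z relative to plate mean and SD of compound and empty wells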); settings: low glucose
[6] = biological target: Mitogen-activated protein kinase 7 (Homo sapiens) (UniProt Q13164); assay: Gal4-ERK5 driven luciferase induction – cell-based, HTS, primary screen (AID 1508626;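 active = luciferase signal above three times the same-plate solvent-only control wells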;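 also: luciferase driven by Gal4-ERK5 fusion binding five Gal4 sites before minimal TATA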); settings: HeLa Gal4-ERK5 transactivation, 18 h, at 5 µM, stronger effect = higher value
Sequence of Mitogen-activated protein kinase 7 (Homo sapiens) (Q13164 whole entry, looked up, the tested form may be a part): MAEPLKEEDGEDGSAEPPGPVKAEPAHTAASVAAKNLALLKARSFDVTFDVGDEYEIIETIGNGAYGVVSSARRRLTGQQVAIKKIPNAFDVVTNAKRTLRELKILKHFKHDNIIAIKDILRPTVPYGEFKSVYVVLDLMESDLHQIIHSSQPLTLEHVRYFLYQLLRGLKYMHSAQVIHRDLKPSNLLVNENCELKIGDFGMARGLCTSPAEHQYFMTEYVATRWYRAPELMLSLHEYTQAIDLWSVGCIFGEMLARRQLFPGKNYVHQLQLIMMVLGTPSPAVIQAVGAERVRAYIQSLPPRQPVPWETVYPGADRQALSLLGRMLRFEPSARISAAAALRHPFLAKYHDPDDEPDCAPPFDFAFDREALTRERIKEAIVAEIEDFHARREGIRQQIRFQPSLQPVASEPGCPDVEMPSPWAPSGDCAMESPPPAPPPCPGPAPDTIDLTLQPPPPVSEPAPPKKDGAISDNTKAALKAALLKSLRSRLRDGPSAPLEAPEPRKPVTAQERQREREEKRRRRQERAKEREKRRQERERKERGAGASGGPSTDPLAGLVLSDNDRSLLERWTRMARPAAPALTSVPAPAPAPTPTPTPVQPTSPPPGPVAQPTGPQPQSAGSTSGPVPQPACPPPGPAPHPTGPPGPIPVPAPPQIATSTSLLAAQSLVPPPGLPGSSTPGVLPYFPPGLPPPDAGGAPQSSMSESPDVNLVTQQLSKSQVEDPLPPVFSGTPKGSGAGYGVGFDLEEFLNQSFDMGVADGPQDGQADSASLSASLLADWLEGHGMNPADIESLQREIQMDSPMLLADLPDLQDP

[7] = blockers of polyQ-driven CASP3 activation – cell-based (AID 1583); settings: polyglutamine-induced caspase-3 activation, cell assay; stronger effect = higher value;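 tested at 10 µM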
[8] = yeast 75Q aggregation reduction – 75Q-TubU reporter (AID 1593); settings: Yeast 75Q polyglutamine aggregation reporter
[9] = restoration of touch response, mutant HTT neurons – whole organism, C. elegans mechanosensory neurons, N-terminal huntingtin (AID 1599); settings: C. elegans polyQ-huntingtin mechanosensory neurons, stronger effect = higher value
[10] = blockers of cytochrome c efflux from mitochondria – biochemical, purified mitochondria (AID 1603); settings: stronger effect = lower value;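 also: mouse liver mitochondria challenged with calcium chloride; signal normalized to the plate average as 100%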
[11] = polyglutamine aggregate formation blockers (AID 1604); settings: polyglutamine-induced protein aggregation inhibition assay; stronger effect = higher value; tested at 2.5 µM
[12] = glutamate transport activators, MN-1 cells, MN-1 cell line (AID 1612); settings: MN-1 motor neuron cells, stronger effect = higher value;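 also: tested at 1 µM final; 0% = mean of DMSO vehicle wells on each plate; positive means more glutamate uptake than control and negative means less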
[13] = GFP-Q80 aggregate reduction, neuronal-like cells, cell-based, NGF-treated PC12, GFPQ80 (AID 1614); settings: PC12 NGF-treated GFP-polyQ80 inclusion reduction;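 also: lower means fewer inclusions and 0 means no inclusions at all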
[14] = 75Q-TubH aggregate inhibition, S. cerevisiae, yeast (AID 1616); settings: S. cerevisiae 75Q-TubH polyglutamine aggregation suppression; stronger effect = higher value
[15] = compounds altering circadian rhythm period length – cell-based, LOPAC library, luminescence reporter (AID 2774); settings: circadian reporter cells, at 7 µM, actives lie on both sides;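 also: values are relative to mean of DMSO wells on each plate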
[16] = test system: Hepatitis C virus NS3 helicase; assay: blockers of NS3h binding to ssDNA – biochemical, fluorescence polarization, LOPAC1280 library, primary screen (AID 687035; in the data active = inhibition above about 37%); settings: Purified HCV NS3 helicase, Cy5-dT15 ssDNA binding fluorescence polarization; stronger effect = higher value; concentration not given here
[17] = compounds altering Cy5-DNA-NS3h complex signal – biochemical, LOPAC1280, artefact control for HCV NS3 helicase inhibitor project (AID 687037); settings: Cy5-DNA-NS3h complex fluorescence interference counterscreen
[18] = blockers of cellular phospholipid synthesis – cell-based, LOPAC library, screen 4, primary screen (AID 1347384); settings: animal cells, phospholipid biosynthesis inhibition screen; at 10 µM
[19] = galactose survival enhancers in mitochondrial complex I cybrids – cell-based, galactose medium, ATP luminescence, primary screen (AID 1645843;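 active = z-score of at least 1.8 in each of two replicates, scored against plate mean and spread of sample wells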;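 also: positive z means more ATP and so rescue of galactose-driven cybrid death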); settings: complex I mutant cybrid cells, 72 h, stronger effect = higher value
[20] = measured here: epithelial PC-3E GFP cell survival
[21] = measured here: mesenchymal TEM4-18 mCherry cell survival
[22] = stronger effect = lower value, cell number ratio, induced over uninduced
[23] = measured here: relative caspase fold change +Dox/-Dox
[24] = measured here: total cells with miR-34 induction, stronger effect = lower value
[25] = measured here: total cells without miR-34 induction
[26] = MELAS cybrid survival, CellTiter-Glo 48 h, stronger effect = higher value
[27] = Rieske KO mouse fibroblast survival, CellTiter-Glo 72 h

Nc1nc(/C(=C/CC(=O)O)C(=O)N[C@@H]2C(=O)N3C(C(=O)O)=CCS[C@H]23)cs1
parasite load remaining [1]: 145% (inactive) and 53% (inactive) | viability [1]: 95.5% and 96.5% | inhibition [2]: -3.19% (inactive) | red/green cell ratio (normalised) [3]: 1.05 (inactive) | normalised cell number [3, 20]: 0.96 | normalised cell number [3, 21]: 1 | fold change [4, 22]: 0.926 (inactive) | fold change [4, 23]: 1.29 | cell count [4, 24]: 12000 | cell count [4, 25]: 13000 | z-score [5, 26]: -0.448 (inactive) | z-score [5, 27]: -1.4 | luciferase signal [6]: 40 AU (inactive)

CC1(C)S[C@@H]2[C@H](NC(=O)Cc3ccccc3)C(=O)N2[C@H]1C(=O)O
inhibition [7]: 18.9% | score [8]: 1.32 | rescue above control [9]: -0.92 | cytochrome c release ratio [10]: 0.98 | inhibition of aggregation [11]: 16.8% | glutamate uptake change [12]: 6.9% | inclusion score [13]: 2 | aggregation suppression score [14]: 1.3 | parasite load remaining [1]: 73.8% (inactive) and 85.4% (inactive) and 69.6% (inactive) | viability [1]: 70.9% and 69.6% and 97.7% | inhibition [2]: 1.35% (inactive) | red/green cell ratio (normalised) [3]: 1.11 (inactive) | normalised cell number [3, 20]: 0.85 | normalised cell number [3, 21]: 0.94 | fold change [4, 22]: 0.959 (inactive) and 0.873 (inactive) | fold change [4, 23]: 0.53 and 0.733 | cell count [4, 24]: 9610 and 11500 | cell count [4, 25]: 10000 and 13200 | z-score [5, 26]: -1.02 (inactive) | z-score [5, 27]: -0.0384 | luciferase signal [6]: 108 AU (inactive)

NC(N)=NCCCCN=C(N)N
inhibition [7]: 0.26% | score [8]: 1.07 | rescue above control [9]: -1.01 | cytochrome c release ratio [10]: 1.43 | inhibition of aggregation [11]: 83.3% | glutamate uptake change [12]: 11.5% | inclusion score [13]: 2 | aggregation suppression score [14]: 1.37 | period change [15]: 0.195 h (inactive) | parasite load remaining [1]: 111% (inactive) | viability [1]: 108% | inhibition [16]: -3% (inactive) | fluorescence ratio (interference) [17]: 1 (inactive) | inhibition [2]: -2.55% (inactive) | red/green cell ratio (normalised) [3]: 0.92 (inactive) | normalised cell number [3, 20]: 1.06 | normalised cell number [3, 21]: 0.97 | fold change [4, 22]: 0.968 (inactive) and 0.866 (inactive) | fold change [4, 23]: 0.983 and 0.933 | cell count [4, 24]: 9930 and 7710 | cell count [4, 25]: 10300 and 8910 | outcome [18]: inactive | luciferase signal [6]: 52 AU (inactive) | z-score [19]: 0.645 (inactive)

COc1c2ccoc2cc2oc(=O)ccc12
inhibition [7]: -19.8% | score [8]: 1.02 | rescue above control [9]: 6.75 | cytochrome c release ratio [10]: 1.07 | inhibition of aggregation [11]: 80.3% | glutamate uptake change [12]: -26.6% | inclusion score [13]: 2 | aggregation suppression score [14]: 0.569 | inhibition [2]: -3.29% (inactive) | red/green cell ratio (normalised) [3]: 0.94 (inactive) | normalised cell number [3, 20]: 1.1 | normalised cell number [3, 21]: 1.03 | fold change [4, 22]: 0.859 (inactive) | fold change [4, 23]: 0.824 | cell count [4, 24]: 8190 | cell count [4, 25]: 9530 | z-score [5, 26]: -0.332 (inactive) | z-score [5, 27]: -0.177 | luciferase signal [6]: 28 AU (inactive)

Cn1c(=O)[nH]c2ncn(C)c2c1=O
inhibition [7]: 15.7% | score [8]: 1.32 | rescue above control [9]: -11.3 | cytochrome c release ratio [10]: 1.26 | inhibition of aggregation [11]: 52.4% | glutamate uptake change [12]: 1.28% | inclusion score [13]: 2 | aggregation suppression score [14]: 1.3 | period change [15]: -0.1 h (inactive) | inhibition [16]: -3% (inactive) | fluorescence ratio (interference) [17]: 1 (inactive) | inhibition [2]: -14.1% (inactive) | red/green cell ratio (normalised) [3]: 0.89 (inactive) | normalised cell number [3, 20]: 1.01 | normalised cell number [3, 21]: 0.9 | fold change [4, 22]: 0.988 (inactive) | fold change [4, 23]: 1.17 | cell count [4, 24]: 9800 | cell count [4, 25]: 9920 | outcome [18]: inactive | z-score [19]: 0.31 (inactive)

NC1(C(=O)O)CC1
period change [15]: -0.01 h (inactive) | inhibition [16]: -2% (inactive) | fluorescence ratio (interference) [17]: 1 (inactive) | inhibition [2]: -3.72% (inactive) | red/green cell ratio (normalised) [3]: 0.8 (inactive) | normalised cell number [3, 20]: 1.07 | normalised cell number [3, 21]: 0.86 | fold change [4, 22]: 0.945 (inactive) | fold change [4, 23]: 1.33 | cell count [4, 24]: 9670 | cell count [4, 25]: 10200 | outcome [18]: inactive | luciferase signal [6]: 60 AU (inactive) | z-score [19]: 0.575 (inactive)

Source: PubChem BioAssay
